As usually defined, the inhibition is the change of the read-out against control, counted positive when it falls.

Values joined by “and” are separate entries in the source; they are usually repeats but may differ in a detail not shown here. Equal values may be shown once. The whole screen tested about 290,000 compounds, of which about 27,000 (9.3%) were called active. Shown is part of a subset that was picked to be rich in actives. Values without a mark were called inactive. No stated cut-off is given here; in the data, active means inhibition mostly above about 28% (no sharp cut-off); inactive means mostly below about 43%.

The record followed here is PubChem BioAssay AID2315 (National Center for Advancing Translational Sciences (NCATS), 2010).

The nature of the experiment: A qHTS for Small Molecule Inhibitors of Shiga Toxin. Further: 0% is about no effect. The settings on record: Vero cells, Shiga toxin protein synthesis inhibition reporter; at 38.7 µM, hits give high values.
In the case of `CCCCCCOc1ccc(OC(=O)c2cccnc2)cc1`, the inhibition is 37.9%. `Cc1c(Cl)cccc1NC(=O)NCc1ccc(C)n1C`: the inhibition was -6.17%. With `CCOC(=O)CC1(NC(=O)c2cc(COc3cncc(Cl)c3)on2)CCCCC1` the figure was -11.8%. The result for `Cc1cc(C)c(S(=O)(=O)Nc2c(C)n(C)n(-c3ccccc3)c2=O)cc1[N+](=O)[O-]` reads -11.7%; that for `O=C(CSc1ccccc1)Nc1ccc(C(=O)Nc2cccc(O)c2)cc1`, 65.7% (active). For the molecule `CC1CCN(CC(=O)Nc2nccs2)CC1`, the inhibition is -4.28%. The result for `NNC(=O)c1ccc(Cl)cc1Cl` reads 16.2%; that for `COc1ccc([N+](=O)[O-])cc1NCC(=O)c1ccc(C)cc1`, 17.1%.

As for `Nc1nc(SC23CC4CC(CC(C4)C2)C3)ns1`, the inhibition is 1.53%.

Turning to `Cc1ccc(-n2nc3cc(Cl)c(NC(=O)c4ccco4)cc3n2)cc1`, the inhibition was 75.3% (active). With `COc1cccc(OC)c1C(=O)Nc1ccc2c(c1)n(C)c(=O)n2C` the figure was -1.01%.

As for `COc1cc(/C=C(\C#N)c2nc3c(s2)CC(C)CC3)ccc1O` (stereo unspecified), the inhibition was 62.8% (active).

Turning to `Cn1cnnc1SCc1nnc(-c2ccccc2Br)o1`, the inhibition was 58.3% (active). Consider `COc1cccc(CSc2nc3nc(C)cc(C)n3n2)c1`, for which the inhibition is -3.55%. The result for `O=C(C1CCCO1)N1CCN(S(=O)(=O)c2ccc(Br)cc2)CC1` (stereo unspecified) reads -30%; that for `COc1ccc(CC(=O)N/N=C(\C)c2ccccn2)cc1`, -0.965%; that for `Cc1cc(C)c2nc3nc(C)cc(C)c3c(N)c2c1`, 32.6% (active). The result for `Cc1ccc(-c2noc(CN3CCN(Cc4ccccc4)CC3)n2)cc1` reads 41.3%; that for `O=C1/C(=C/c2ccc3c(c2)OCO3)Oc2cc(OCC(=O)N3CC(O)C[C@H]3C(=O)O)ccc21` (stereo partly specified), -3%; that for `O=C(O)CCCc1ccccc1`, -13.8% and 15.3%. In the case of `CC(=O)c1ccc(N2CCN(C(=O)CCNC(=O)Cn3ccc4ccccc4c3=O)CC2)cc1`, the inhibition was 26.7%. The result for `CC(=O)NC1CCN(CC(=O)Nc2nccs2)CC1` reads -3.57%; that for `Cc1ccc2c(c1)N(CC(=O)NCCc1ccc(Cl)cc1)C(=O)c1cccnc1O2`, 4.91%.

As to `Cc1[nH]n(-c2ccccc2)c(=O)c1/C=N/NC(=O)c1ccoc1C`, the inhibition was 125% (active). With `COc1ccc(C)cc1NC(=S)N1CCOCC1` the figure was -10.3%; with `COc1ccc(CNC(=O)C(=O)NCC2OCCN2C(=O)c2ccc(OC)cc2)cc1` (stereo unspecified), -30.4%. With `COc1ccc2nc(NC(=O)c3ccc(Br)s3)sc2c1` the figure was 51.2% (active).

Regarding `CCc1ccc(NC2Nc3cc(C)nn3S2)cc1` (stereo unspecified), the inhibition is 52% (active). As for `O=S(=O)(c1ccccc1)N(Cc1cccc(F)c1)c1ccccc1`, the inhibition is -4.98%. With `COc1ccc(CC(NC(C)=O)C(=O)NC2CCN(C(=O)c3ccc(Cl)cc3)CC2)cc1` (stereo unspecified) the figure was -3.77%; with `COc1ccc(-c2c3c(=O)n(C)c(=O)n(C)c3cn2-c2cccc(OC)c2)cc1`, 4.73%; with `OC(c1nnc(-c2ccccc2)o1)c1cccs1` (stereo unspecified), 111% (active). The result for `Cc1nc2ccccc2cc1C(=O)N/N=C/c1ccc([N+](=O)[O-])cc1` reads -4.74%; that for `CCC(=O)Nc1ccc(C(=O)Nc2cccc(OC)c2)cc1`, 108% (active); that for `Cc1ccc2c(cnn2C(=O)CCC(=O)NC2CCCC2)c1`, 1.95%. Regarding `Nc1cccc(-c2cc(-c3ccccc3)nc(-c3cccc(N)c3)n2)c1`, the inhibition was -3.83%.

Consider `CCSc1nc2sc3c(c2c(=O)[nH]1)CC(C)(C)OC3`, for which the inhibition is 4.12%.

Take `S=C(NCCc1ccccc1)Nc1ccccc1`: the inhibition is 57.4% (active). As for `COc1cccc(N(CC(=O)NC2CCCC2)C(=O)CCCC(=O)Nc2ccccn2)c1`, the inhibition is -5.09%. With `O=C(Nc1cccc([N+](=O)[O-])c1)c1ccc2c(c1)OCO2` the figure was 58.7% (active); with `CCC(C(=O)OC)n1cnc2c(oc3ccccc32)c1=O` (stereo unspecified), 27.3%; with `COc1cccc(NC(=O)N2CCCC2C(=O)NC2CCCCC2)c1` (stereo unspecified), -3.54%.

Take `O=c1onc(-c2c(F)cccc2F)n1-c1ccccc1Cl`: the inhibition was -3.28%. The result for `CCCN1CCN(C(=O)CCCNC(=O)c2ccc(Cl)cc2)CC1` reads -8.41%; that for `CCOC(=O)n1c(SCC(=O)N(CC)CC)nc2ccccc21`, -11%. Turning to `O=C(CCN1C(=O)[C@H]2CC=CC[C@H]2C1=O)NCc1nc(-c2ccccc2)no1`, the inhibition is 24.8%. With `Cc1cc(=O)oc2c(C)c(OC(C)C(=O)NC3CCN(Cc4ccccc4)CC3)ccc12` (stereo unspecified) the figure was -5.37%. The result for `C1=C(CCNc2ncnc3c2cnn3-c2ccccc2)CCCC1` reads 190% (active); that for `O=C(COC(=O)CCc1c[nH]c(=O)[nH]1)Nc1ccccc1Cl`, -3.38%; that for `Cc1ccc(N=C2NC(=O)c3cccc([N+](=O)[O-])c32)cc1`, 98.8% (active).

Take `O=C(CN1C2=NCCN2c2ccccc21)c1cccs1`: the inhibition was -3.32%.

Consider `COc1ccc(C)cc1-n1nnnc1SCC(=O)c1cc(C)n(Cc2ccco2)c1C`, for which the inhibition was -3.11%. With `Cc1nonc1NC(=O)c1ccccc1Br` the figure was 30.3%. The result for `COc1cccc(C(=O)NNC(=O)/C=C/c2ccccc2)c1` reads -15.7%; that for `COc1ccc(-c2onc(C)c2-c2ccc3c(c2)OCCO3)c(O)c1`, -15%; that for `CCn1c(=N)c(C(=O)NCCCOC)cc2c(=O)n3cccc(C)c3nc21`, -7.15%. The result for `C=CCn1c(CNS(=O)(=O)c2ccc(Br)cc2)nnc1SC` reads -6.56%; that for `CN(C(=O)COc1ncnc2c1cnn2-c1ccccc1)C1CCCCC1`, 20.6%; that for `Cc1ccc(Cn2c(=N)c(S(=O)(=O)c3ccc(C)cc3)cc3c(=O)n4ccccc4nc32)cc1`, -2.01%.

Take `O=C(Nc1ccncc1)c1c(F)cccc1F`: the inhibition was -10.9%. With `CCCOC(=O)C1=C(C)NC2=C(C(=O)C(C(=O)OC)C(C)C2)C1c1ccc(N(C)C)cc1` (stereo unspecified) the figure was 16.2%; with `CCc1ccc(NC(=O)Cn2nnc(C(=O)NCc3ccc4c(c3)OCO4)c2N)cc1`, 0.685%.

Regarding `CN(Cc1ccc2nsnc2c1)Cc1nc(Cc2cccc(F)c2)no1`, the inhibition is 1.39%. In the case of `O=S(=O)(NCC1CC1)c1ccc(F)c(Cl)c1`, the inhibition was 1.18%. Consider `NC(=O)CCN1CCN(S(=O)(=O)/C=C/c2ccccc2)CC1`, for which the inhibition is 3.87%.

As to `FC(F)(F)C1CCCN(c2nsc3ccccc23)C1` (stereo unspecified), the inhibition was -5.61%.
